Screening results from PubChem BioAssay.
A selection: hits, their analogues and other compounds. The true share with any hit is near 9.2%.
NPC1 promoter act – activates the NPC1 promoter; Huh7 NPC1 promoter luciferase reporter, 24 h; Potency, µM (titrated, usually from 9.22 µM), for the others: top-dose activation, usual class: activators; 2.4% of 320,000 active; AID 485313; note: % of control where 0% means no effect; nearly all actives have a fitted effect of over 60% in size
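Cells: Huh7 expressing luciferase under the NPC1 promoter, 1500/well. Seeded 2 h, compound added, incubated 24 h at 37 °C. Luciferase reagent, 10 min ambient, then luminescence.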
ELG1 genotoxic – genotoxicity induction in ELG1-luciferase HEK293T cells. Potency, µM (highest dose often 46 µM), inactives show at the highest dose activity change, positive = activation, hits mostly activators. HEK293T ELG1-luciferase reporter, luminescence, 16 h. 1.3% of 330,000 active; note: % of control where 0% means no effect; nearly all actives have a fitted effect of over 60% in size
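DMSO vehicle served as control against compound-treated ELG1-luciferase HEK293T cells; exposure lasted 16 hr at 37 °C and 5% CO2, followed by ONE-Glo luminescence detection after 30 min.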
FLuc counter – inhibits or activates purified firefly luciferase, miR-21 counter-screen | Potency, µM (highest dose often 57.5 µM), for the others: at the highest dose activity change, negative = inhibition, most hits filed as inhibitors | P08659 | purified FLuc, Km substrates, luminescence inhibition | 6.9% of 360,000 active | AID 588342;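 note: plate controls were vehicle for no effect and reference inhibitor for full effect; nearly all actives have a fitted effect of over 55% in size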
Target sequence (P08659 whole entry, looked up): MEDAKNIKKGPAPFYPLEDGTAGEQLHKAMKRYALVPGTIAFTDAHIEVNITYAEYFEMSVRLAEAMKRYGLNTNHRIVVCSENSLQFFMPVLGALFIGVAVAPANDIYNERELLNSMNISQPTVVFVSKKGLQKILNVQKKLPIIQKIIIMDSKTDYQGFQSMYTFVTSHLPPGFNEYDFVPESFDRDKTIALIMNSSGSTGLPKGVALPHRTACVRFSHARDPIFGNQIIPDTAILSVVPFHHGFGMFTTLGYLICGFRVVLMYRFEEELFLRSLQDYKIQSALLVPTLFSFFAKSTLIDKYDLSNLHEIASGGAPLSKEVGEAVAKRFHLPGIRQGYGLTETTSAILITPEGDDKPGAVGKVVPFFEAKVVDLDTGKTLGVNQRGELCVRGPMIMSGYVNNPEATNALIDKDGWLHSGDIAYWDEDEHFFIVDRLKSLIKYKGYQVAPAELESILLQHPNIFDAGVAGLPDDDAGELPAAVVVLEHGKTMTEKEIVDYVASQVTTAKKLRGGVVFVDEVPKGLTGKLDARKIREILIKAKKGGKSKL
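Purified P. pyralis luciferase (10nM final) with 10uM D-luciferin and 10uM ATP (Km levels) in 50mM Tris acetate pH 7.5, 10mM Mg acetate, 0.01% Tween-20, 0.05% BSA; qHTS 6-point titration, ~60 µM downward; luminescence read.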
SMN2 splice up – SMN2 splice variant enhancement | HEK293 SMN2-luciferase splicing reporter, luminescence, 30-36 h | Potency, µM (highest dose often 46.1 µM), for the others: top-dose activity change, positive = activation, hits mostly activators | 2.8% of 210,000 active; note: % of control where 0% means no effect; nearly all actives have a fitted effect of over 55% in size
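HEK293 cells carry an SMN2 minigene-luciferase reporter in which exon 7 inclusion puts luciferase in frame. Cells were seeded at 2000 cells/well, attached for 10-12 hours, then exposed to compounds for 30-36 hours at 37C before ONE-Glo luminescence.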
ELG1 DNA repair – inhibitors of ELG1-dependent DNA repair in HEK293T cells | HEK293T ELG1-luciferase reporter, luminescence, 16 h; DNA damage induced by 5-fluorouridine | Potency, µM (doses to about 46.1 µM), without a hit: at the top dose activity change, negative = inhibition, most hits filed as inhibitors | 2.3% of 330,000 active; note: % is set by controls: 0 for no effect and ±100 for the full control effect; nearly all actives have a fitted effect of over 55% in size
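DMSO vehicle served as the neutral condition. Each well held 2,000 cells given 5-fluorouridine plus compound; after 16 hr at 37 °C/5% CO2, ONE-Glo was added and luciferase measured 30 min later.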
Rab9 prom act – Rab9 promoter activation | Potency, µM (titrated, usually from 9.22 µM), for inactives: top-dose activation, negative = inhibition, usual class: activators | 2.8% of 320,000 active | Huh7 Rab9 promoter-luciferase reporter, luminescence, 24 h; note: % of control where 0% means no effect; nearly all actives have a fitted effect of over 60% in size
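Quantitative HTS format; Huh7 Rab9-luciferase reporter cells (1500/well) receive compound 2 h post-plating, incubate 24 h at 37 °C, then get luciferase reagent for 10 min before luminescence reading.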
Starred values were filed as active, the others as inactive; u = inconclusive; x = no result given; ! = repeats disagree; [ ] = remark or other dose. Calls come from the whole dose curve; as a rule, active = well fitted curve in the direction sought with a large enough effect; inconclusive = small, poorly fitted or top-dose-only effect, or another doubt; inactive = no such curve, though single readings can be large; an effect the other way counts as inactive or inconclusive. Potency is the fitted concentration of half-maximal effect.

SMILES	NPC1 promoter act	ELG1 genotoxic	FLuc counter	SMN2 splice up	ELG1 DNA repair	Rab9 prom act
Cc1ccc(-c2noc(CN(C3CCCCC3)S(=O)(=O)c3ccc(F)cc3)n2)cc1	x	x	2%	1%	x	x
Fc1ccc(Nc2nc(N/N=C/c3ccco3)nc(N3CCCCC3)n2)cc1	-8%	-14%	27µM*	-24%	u	-3%
Cc1ccc(Nc2nnc(SCC(=O)NC3CC3)s2)cc1	0%	4%	7.6µM*	x	u	6%
CC(C)C(=O)OC/C(O)=C(\C#N)c1nc2ccccc2[nH]1	-4%	-1%	-7%	11%	-9%	-6%
CN1C(=O)c2cccc(NCCCCCCN3C(=O)c4ccccc4C3=O)c2C1=O	-3%	4%	-1%	-51%	15µM*	-10%
CCOC(=O)C(=CNc1nc(-c2ccccc2)c(C(=O)Nc2ccc(-c3ccccc3)cc2)s1)C(=O)OCC	-5%	17%	4%	x	23%	-3%
O=C(/C=C/c1ccccc1Cl)NCc1ccccc1	3%	14%	u	16%	u	29%
COc1ccc(/C(N)=N/OC(=O)c2ccco2)cc1OC	u	u	u	11µM*	u	u
CC1=C(C(=O)Nc2ccc(C(=O)NCCC(C)C)cc2)SCCO1	-3%	2%	-3%	x	1%	1%
Cc1ccsc1C(=O)OC1CCOC1=O (stereo not given)	-2%	0%	2%	25µM*	5%	-1%
O=C(C1CCCN(S(=O)(=O)c2cccc3nonc23)C1)N1CCN(c2cccc(C(F)(F)F)c2)CC1 (stereo not given)	x	x	4%	-13%	x	x
COc1cccc(NC(=O)C(=O)NCCCN2CCCC2=O)c1	u	u	19µM*	x	u	28%
Cc1nn(Cc2ccc(Cl)c(Cl)c2)c(C)c1NC(=O)c1cc(CC(C)C)on1	-5%	u	1%	-70%	u	-3%
COc1ccc(S(=O)(=O)N(C)c2ccc(C(=O)N3CCN(c4ccccc4)CC3)cc2)cc1OC	-4%	-21%	0%	x	13µM*	-2%
Nc1ccc2c(c1Cl)C(=O)c1ccc(N)c(Cl)c1C2=O	u	u	12µM*	x	u	2.2µM*
COC(=O)c1cc(C)nc2c1C(=O)C(=O)C=C2N1CCOCC1	-41%	-20%	-13%	x	5.2µM*	-49%
O=C(Nc1nccs1)c1ccc(COc2c(F)c(F)cc(F)c2F)o1	24%	7%	0%	x	u	2%
Nc1ccc2nc(SCc3cccc(F)c3)sc2c1	u	u	4.8µM*	13µM*	u	4.5µM*
C=CCN(C(=O)CCc1ccccc1OC)c1nc(-c2ccc(S(C)(=O)=O)cc2)cs1	1%	-4%	-16%	x	u	15%
CC(C)=CCC1=C(O)[C@](O)(CC=C(C)C)C(=O)C(C(=O)CC(C)C)=C1O	x	x	x	-12%	x	x
CC(C)(C)c1ccc(C2CC2C(=O)N/N=C\c2ccc[nH]2)cc1 (stereo not given)	-40%	22%	17µM*	x	u	-60%
COc1ccc(CNc2ccc([N+](=O)[O-])cn2)cc1	3.2µM*	u	11µM*	x	u	4µM*
COc1ccc2c(c1)sc1nc(-c3ccccc3)cn12	-14%	u	0.034µM*	0.4µM*	u	u
C[C@]12c3[nH]c4ccc(Cl)cc4c3CCN1C(=O)[C@@H](CC(=O)NCc1cccc(C(F)(F)F)c1)C[C@@H]2C(=O)N1CCOCC1	x	-10%	x	x	23µM*	x
CCc1ccccc1NC(=O)CN(C)C(=O)CSc1nnc(Nc2ccc(C)cc2)s1	0%	-3%	9.5µM*	-23%	u	-4%
SMILES	NPC1 promoter act	ELG1 genotoxic	FLuc counter	SMN2 splice up	ELG1 DNA repair	Rab9 prom act
O=C(Nc1ccccc1)c1ccc(NCC2CCCO2)c([N+](=O)[O-])c1 (stereo not given)	u	14%	u	18µM*	u	u
O=C(Nc1cc(-c2ccccc2)[nH]n1)c1ccccc1F	1.8µM*	u	8.5µM*	x	u	1.4µM*
C[C@@H]1CN([C@@H](C)CO)C(=O)c2cc(NC(=O)CCN3CCOCC3)ccc2O[C@@H]1CN(C)C(=O)Nc1ccccc1	x	0%	x	x	14%	x
COc1cccc(NC(=S)NC(=O)/C=C/c2ccc(F)cc2)c1	5%	2%	-4%	x	-5%	-2%
O=C(NCC1CCN(S(=O)(=O)c2ccccc2)CC1)Nc1ccc(F)cc1F	0%	-7%	1%	x	0%	-2%
Cc1[nH]cnc1C(=O)N/N=C/c1ccc([N+](=O)[O-])s1	3%	-5%	u	x	u	24%
CC(C)Oc1cccc(C(=O)C2CCCN(C(=O)CCc3cnn(C)c3)C2)c1 (stereo not given)	u	u	u	x	u	3.5µM*
CCOc1ccc(CNC(=O)C2CCCN(c3nc4c(C)cc(C)cc4s3)C2)cc1 (stereo not given)	x	x	-1%	8%	x	x
COc1ccc(-c2csc(NC(=O)C3CCN(c4ncnc5sc(C)c(C)c45)CC3)n2)cc1OC	-37%	-11%	-2%	x	5.2µM*	-36%
Cc1ccc2c(C)c(C(=O)N(C)C(C)c3ccon3)oc2c1C (stereo not given)	u	u	15µM*	x	u	3.2µM*
O=C(NC1=NCCS1)c1csc2ccccc12	2.2µM*	u	-27%[2.3 µM]	11µM*	u	1.6µM*
O=C(NC(=S)Nc1ccc2c(c1)OCCO2)c1ccc(F)cc1Cl	25%	u	13µM*	13µM*	u	27%
O=C(Nc1cc(-c2ccccc2)[nH]n1)c1ccccc1	0.56µM*	u	4.8µM*	x	u	0.63µM*
O=C(CCc1nnc2ccc(NCc3ccc(F)cc3)nn12)NC1CCCC1	-2%	3%	1%	x	13%	-5%
Cn1cc(Cl)c(C(=O)OCC(=O)Nc2cccc(Cl)c2)n1	-4%	-2%	2%	x	11%	-2%
O=C(/C=C/c1ccc(Cl)cc1)Nc1ccc(N2CCCCC2)cc1	3%	1%	-3%	-10%	6%	-13%
Cc1noc(NS(=O)(=O)c2ccc(NC(=O)c3ccc(Br)cc3)cc2)c1C	x	x	21µM*	-1%	x	x
N/C(=N\OC(=O)c1ccc2ccccc2c1)c1ccc(Br)cc1	17%	-1%	-19%	u	u	16%
COc1cccc(/C=N/NC(=O)CN(CCc2ccccc2)S(=O)(=O)c2ccc(NC(C)=O)cc2)c1	-3%	-7%	-14%	1%[1.84 µM]	23µM*	1%
COc1ccc(N(CC(=O)Nc2cccc(N(C)S(C)(=O)=O)c2)S(=O)(=O)c2ccc(F)cc2)cc1	1%	-7%	-2%	x	13µM*	-5%
Cc1ccc(OCc2cccc(S(=O)(=O)N(C)C)c2)c([N+](=O)[O-])n1	2%	-3%	3%	x	-21%	-3%
Cc1cccc(/C=N/NC(=O)c2ccccc2OCc2cccc(Br)c2)n1	15%	-4%	19µM*	x	16µM*	0%
